These results are taken from PubChem BioAssay.

Active and inactive are the calls of the source.
Also: test concentration not given here.

One experiment can be described thus: resazurin metabolic signal in A549 cells – cell-based, resazurin fluorescence, 24 h, PK04 Diversity Set, profiling panel (AID 1171). The conditions noted are these: A549 viability, higher = more signal, called active from +8 up or from −8 down.
On to `CC1CC/C=C\[C@H]2OC34C=CCN(C(C)C)C(=O)[C@H]3N(CCCCCCO)C(=O)[C@@H]4C2C(=O)O1` (stereo partly specified), for which the z-score was 0.599 (inactive). Still for that read-out and setting: for `CC1CC/C=C\[C@H]2OC34C=CCN(c5ccc(Cl)cc5)C(=O)[C@H]3N(CCCCCO)C(=O)[C@]4(C)C2C(=O)O1` (stereo partly specified) the value was -0.194 (inactive); for `COCCCNC(=O)[C@@]1(Sc2ccc(C)cc2)CC(=O)N(C2CCCCC2)[C@@H]1c1ccc(CO)cc1`, 0.377 (inactive); for `[N-]=[N+]=Nc1ccccc1[C@H]1OC(c2ccc(OCCCO)cc2)=N[C@@]1(Cc1ccccc1)C(=O)N1CCCCC1`, -2.29 (inactive). Same read-out and setting: for `CC(C)OC(=O)C=C1C[C@@H](c2ccc(C(F)(F)F)cc2)O[C@@H](c2ccc(C(F)(F)F)cc2)O1` the value was 0.452 (inactive).

As to `[N-]=[N+]=Nc1ccccc1[C@@H]1OC(c2ccc(OCCCO)cc2)=N[C@]1(Cc1ccccc1)C(=O)NCC(O)CO` (stereo partly specified), the z-score is -0.545 (inactive). In the case of `[N-]=[N+]=Nc1ccccc1C[C@]1(C(N)=O)N=C(c2ccc(OCCCO)cc2)O[C@H]1c1ccccc1N=[N+]=[N-]`, the z-score is -1.36 (inactive). On the same count and under the same terms, for `C[C@@H]1NC(=O)[C@@]23C(=O)N[C@@H](Cc4ccccc4)C2[C@H](C)[C@@]2(C)O[C@H]2C3/C=C/C/C=C\CNC(=O)[C@@H]2CCCN2C1=O` (stereo partly specified) the value was 0.247 (inactive); for `COCCCNC(=O)[C@]1(CCS(=O)(=O)c2ccccc2)N=C(c2ccc(OCCCO)cc2)O[C@@H]1c1ccccc1N=[N+]=[N-]`, 0.265 (inactive). As for `O=C1OCCC/C=C\[C@H]2OC34C=CCN(CCN5CCOCC5)C(=O)[C@H]3N(CCCCCCO)C(=O)[C@@H]4C12` (stereo partly specified), the z-score is -0.168 (inactive).

Another experiment in a line: resazurin metabolic signal in HepG2 cells – cell-based, resazurin fluorescence, 24 h, PK04 Diversity Set, profiling panel (AID 1172). Conditions: HepG2 viability, higher = more signal.
For the compound `[N-]=[N+]=NCc1ccccc1C[C@@]1(C(=O)N2CCCCC2)N=C(c2ccc(OCCCO)cc2)O[C@@H]1c1ccccc1`, the z-score is -0.876. Still for that read-out and setting: for `O=C1O[C@@H](c2ccccc2)[C@@H](c2ccccc2)N2[C@@H](c3ccc(OCCO)cc3)[C@]3(C(=O)Nc4ccccc43)[C@@H](C(=O)O)[C@H]12` the value was -0.273. The same measure, in the same setting: then `CC(CO)N1C(=O)[C@@H]2[C@H]3C(=O)OCC=C[C@H]3OC23C=CCN(C(C)(C)C)C(=O)[C@@H]13` (stereo partly specified), with 0.0792; and `CN1C(=O)C2C=CC(C(O)c3cccc4ccccc34)N(N3CCCCC3)C2C1=O` (stereo unspecified), with -0.908; and `CN(C)C(=O)[C@]1(CCS(=O)(=O)c2ccccc2)N=C(c2ccc(OCCCO)cc2)O[C@@H]1c1ccccc1N=[N+]=[N-]`, with -0.622. Same read-out and setting: then `COC(=O)[C@@]1(Cc2ccc(F)cc2)[C@H]2c3cc(C(=O)N4CCCC4)n(CCc4ccc(O)c(O)c4)c3C[C@H]2CN1C(=O)c1ccccc1`, with -1.48.

Compound `CN(C)CCCNC(=O)[C@@]1(c2ccc([N+](=O)[O-])cc2)CC(=O)N(CC23CC4CC(CC(C4)C2)C3)[C@@H]1c1ccc(CO)cc1I` showed a z-score of -6.51. Turning to `Cc1cc(C)c(C(O)C2C=CC3C(=O)NC(=O)C3N2Nc2ccc(Cl)cc2Cl)c(C)c1` (stereo unspecified), the z-score is -2.05.

`COCCOC(=O)N1C(=O)[C@@]2(c3cc(C#CC4=CCCCC4)ccc31)[C@H](c1ccc(OCCO)cc1)N1[C@H](c3ccccc3)[C@H](c3ccccc3)OC(=O)[C@H]1[C@@H]2C(=O)N1CCN(c2ncccn2)CC1` returned a z-score of 0.205. As for `C=CCC(OC(C)=O)[C@@H]1[C@@H](N(Cc2ccc(-c3ccccc3)cc2)C(=O)Cc2ccc(F)cc2)c2cc(OCCCO)ccc2N1C(=O)Cc1ccc(OC)cc1` (stereo partly specified), the z-score was -0.939. On the same count and under the same terms, for `COC(=O)[C@@]1(Cc2ccc(OC)cc2)[C@H]2c3cc(C(=O)N(C)C)n(C[C@H](O)CO)c3C[C@H]2CN1C(=O)c1ccccc1` the value was -1.17; for `Cn1cccc1C(O)C1C=CC2C(=O)NC(=O)C2N1Nc1ccc(Cl)cc1Cl` (stereo unspecified), -1.75. Still for that read-out and setting: for `COc1ccc([Si](C)(C)[C@@H]2[C@@H](CC(=O)N(CCO)Cc3ccccc3)O[C@]3(C(=O)N(Cc4cccc(N5C(=O)c6cccc7cccc5c67)c4)c4ccccc43)[C@H]2C)cc1` the value was -0.47; for `Cc1ccc(S[C@]2(C(=O)NCC(F)(F)F)CC(=O)N(Cc3ccccc3C(F)(F)F)[C@@H]2c2ccc(CO)cc2I)cc1`, 0.719. Compound `CCOc1cc(C(O)C2C=CC3C(=O)N(c4ccccc4)C(=O)C3N2Nc2ccc(C#N)cc2)ccc1O` (stereo unspecified) registered a z-score of -1.79.

Turning to `COCCOC(=O)N1C(=O)[C@@]2(c3ccccc31)[C@H](C(=O)N1CCN(c3ncccn3)CC1)[C@H]1C(=O)O[C@H](c3ccccc3)[C@H](c3ccccc3)N1[C@@H]2c1ccc(O)cc1`, the z-score was -0.0067.

In the case of `CCCC[C@@H]1C[C@H]1[C@@H](NC(=O)c1cccs1)c1ccc(C(F)(F)F)cc1`, the z-score is -0.117.

`COC(=O)c1ccc([C@H](NC(=O)c2ccco2)[C@]2(C)C[C@H]2C2CCCCC2)cc1` yielded a z-score of -2.18. `O[C@@H](Cc1ccccc1)[C@@H](/C=C/C1CC1)N(CC#Cc1ccccc1)Cc1cccc(Cl)c1` returned a z-score of 2.5. The same measure, in the same setting: then `N#Cc1ccc(C(O)C2C=CC3C(=O)N(c4ccccc4)C(=O)C3N2Nc2ccccc2)cc1` (stereo unspecified), with -0.888; and `CC(C)N1C(=O)c2ccccc2[C@@H](C(=O)NC2CC2)[C@@H]1c1ccc(CO)cc1`, with -0.146. Compound `COC(=O)c1nc2oc1CC[C@@H](CO)NC(=O)N(C)Cc1cnnn1C[C@H](Cc1ccccc1)NC2=O` yielded a z-score of 0.841. Still for that read-out and setting: then `C=CCNC(=O)[C@@H]1[C@H]2C(=O)O[C@H](c3ccccc3)[C@H](c3ccccc3)N2[C@H](c2ccc(O)cc2)[C@@]12C(=O)N(C(=O)OCCOC)c1ccc(C#CC3(O)CCCCCC3)cc12`, with 0.919; and `O=C1C=C(c2ccccc2)C(=O)c2ccc([C@H]3Oc4ccccc4S(=O)(=O)N4CCC[C@@H]34)cc21`, with -0.337; and `C=C(COC)/C(=C/C[C@H](OC(C)=O)c1ccc(OCCO)cc1)c1cc(C(=O)OC)ccc1OC`, with 1.26. Same read-out and setting: for `CC(C)[Si](C#C[Si](C(C)C)(C(C)C)C(C)C)(O[C@H](C)c1cn([C@H](CO)Cc2ccccc2)nn1)C(C)C` the value was 0.967; for `CC1CC/C=C\[C@H]2OC34C=CCN(C(C)C)C(=O)[C@H]3N(CCCCCCO)C(=O)[C@@H]4C2C(=O)O1` (stereo partly specified), 0.609. As to `CC1CC/C=C\[C@H]2OC34C=CCN(c5ccc(Cl)cc5)C(=O)[C@H]3N(CCCCCO)C(=O)[C@]4(C)C2C(=O)O1` (stereo partly specified), the z-score is -0.773. On to `COCCCNC(=O)[C@@]1(Sc2ccc(C)cc2)CC(=O)N(C2CCCCC2)[C@@H]1c1ccc(CO)cc1`, for which the z-score was -0.0171.

In turn, `[N-]=[N+]=Nc1ccccc1[C@H]1OC(c2ccc(OCCCO)cc2)=N[C@@]1(Cc1ccccc1)C(=O)N1CCCCC1` had a z-score of -1.16.

`CC(C)OC(=O)C=C1C[C@@H](c2ccc(C(F)(F)F)cc2)O[C@@H](c2ccc(C(F)(F)F)cc2)O1`: the z-score came out at 0.54. Consider `[N-]=[N+]=Nc1ccccc1[C@@H]1OC(c2ccc(OCCCO)cc2)=N[C@]1(Cc1ccccc1)C(=O)NCC(O)CO` (stereo partly specified), for which the z-score stood at 0.0381. Still for that read-out and setting: for `[N-]=[N+]=Nc1ccccc1C[C@]1(C(N)=O)N=C(c2ccc(OCCCO)cc2)O[C@H]1c1ccccc1N=[N+]=[N-]` the value was -0.0314; for `C[C@@H]1NC(=O)[C@@]23C(=O)N[C@@H](Cc4ccccc4)C2[C@H](C)[C@@]2(C)O[C@H]2C3/C=C/C/C=C\CNC(=O)[C@@H]2CCCN2C1=O` (stereo partly specified), -0.289.

Compound `COCCCNC(=O)[C@]1(CCS(=O)(=O)c2ccccc2)N=C(c2ccc(OCCCO)cc2)O[C@@H]1c1ccccc1N=[N+]=[N-]` came in with a z-score of 0.129. Still for that read-out and setting: for `O=C1OCCC/C=C\[C@H]2OC34C=CCN(CCN5CCOCC5)C(=O)[C@H]3N(CCCCCCO)C(=O)[C@@H]4C12` (stereo partly specified) the value was 0.287.
